This is part of a sample that, as a whole, favours compounds with a hit. Of some 79,000 tested, about 15% had one in any assay. Rule as the data show it: active = growth inhibition above about 70%; inactive = the rest.
Columns and labels:
[1] = NCI Yeast Anticancer Drug Screen. Data for the rad50 strain (AID 155);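 also: 0% = growth of vehicle-only cultures of the same strain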; settings: S. cerevisiae rad50 strain growth inhibition; at 50.0 µM; active compounds read high
Outline: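 Relative growth inhibition (compound vs vehicle) was measured in yeast with a defined repair-gene alteration.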

[2] = NCI Yeast Anticancer Drug Screen. Data for the mec2-1 strain (AID 157); settings: S. cerevisiae mec2-1 strain, at 50.0 µM, active compounds read high
Outline: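 Using mec2-1 yeast: add compound, measure growth, express inhibition versus vehicle-treated cultures.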

[3] = NCI Yeast Anticancer Drug Screen. Data for the sgs1 mgt1 strain (AID 161);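 also: 0% = growth of cultures given vehicle only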; settings: S. cerevisiae sgs1 mgt1 strain, at 50.0 µM, active compounds read high
Outline: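 Compounds are added to genetically altered yeast, and growth is compared with cultures given vehicle alone to give percent inhibition.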

[4] = NCI Yeast Anticancer Drug Screen. Data for the cln2 rad14 strain (AID 165);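 also: 0% = growth equal to vehicle treated cultures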; settings: S. cerevisiae cln2 rad14 strain, at 50.0 µM, active compounds read high
Outline: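 Yeast strain cln2 rad14, bearing defects in cell cycle control and DNA repair, serves as the test system; values reflect growth inhibition compared with vehicle.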

[5] = NCI Yeast Anticancer Drug Screen. Data for the bub3 strain (AID 167); settings: S. cerevisiae bub3 mutant strain, at 50.0 µM, active compounds read high
Outline: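 Screening used yeast with an engineered genetic alteration affecting cell cycle control. Compound-exposed cultures were compared with vehicle cultures, and reduced growth was taken as inhibition.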

[6] = NCI Yeast Anticancer Drug Screen. Data for the mlh1 rad18 strain (AID 175); settings: S. cerevisiae mlh1 rad18 strain growth inhibition; at 50.0 µM; active compounds read high
Outline: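 Steps: expose repair-defective yeast to compound; measure growth; express inhibition against vehicle-treated controls.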

Measured: growth inhibition

CC(NC(=O)NC(C)(C)C)c1ccccc1 (stereo unspecified)
inactive: [1] 3.05% | [2] -12.9% | [3] -5.05% | [4] -37% | [5] 5.2% | [6] 4.1%

COc1ccc(C(C#N)C(=O)CCC(=O)C(C#N)c2ccc(OC)c(OC)c2)cc1OC (stereo unspecified)
inactive: [1] 28.3% | [2] 2.9% | [3] -8.65% | [4] -15.3% | [5] -2.8% | [6] 26.8%

O=C(NCCNc1ccccc1)C12CC3CC(CC(C3)C1)C2
inactive: [1] -4.2% | [2] 1.35% | [3] -3.9% | [4] -2.4% | [5] 19.1% | [6] 9.5%

COc1ccc2c(c1)NC(C(C)C)=NS2(=O)=O
inactive: [1] 17.9% | [2] 15.8% | [3] 17.4% | [4] 4.95% | [5] 18.4% | [6] 25.8%

Cc1ccc(C)c(NC(=O)C(=O)C2C(=O)C3=C(CC2(C)C)Nc2ccccc2S3)c1 (stereo unspecified)
inactive: [1] -21.2% | [2] -20.2% | [3] -14.1% | [4] -21.5% | [5] -28.4% | [6] -33%

CCCCOC(=O)/C=C/C(=O)N1CCN(C(=O)/C=C/C(=O)OCCCC)C(C)C1 (stereo unspecified)
inactive: [1] 33.7% | [2] 24.7% | [3] 20.8% | [4] -11.1% | [5] 24.9% | [6] 34.6%

O=C(c1cccc(F)c1)c1ccccc1Cc1ccccc1
inactive: [1] -4.45% | [2] 4.2% | [3] -8.05% | [4] 19.4% | [5] -3.1% | [6] -11.4%

C/C=C/C(=O)N1C(=O)OC[C@@H]1c1ccccc1
inactive: [1] 37.4% | [2] 54.5% | [3] 49.7% | [4] 46.6% | [5] 53.6% | [6] 31.9%

S=C(SNC1CCCCC1)SNC1CCCCC1
inactive: [1] -65.5% | [2] -14.2% | [3] 4.25% | [4] -13.4% | [5] 9.35% | [6] 6.25%

CC(C)(OC(=O)Nc1ccccc1)c1ccc([N+](=O)[O-])cc1
inactive: [1] -5% | [2] 9.1% | [3] 13.2% | [4] -25.5% | [5] -22.7% | [6] -4.45%

C[C@@H](O)CO
inactive: [1] 17.8% | [2] -16% | [3] 1.7% | [4] 3.75% | [5] -3.55% | [6] 13.2%

CC(C)NC(=O)OCc1c(COC(=O)NC(C)C)c(Sc2ccccc2)n2c1CCC2
inactive: [1] 6.6% | [2] -17.1% | [3] 1.85% | [4] -27.6% | [5] 9.1% | [6] 16.2%

CCOC(=O)Nc1cccc(Cl)c1Cl
inactive: [1] -31.1% | [2] -39.1% | [3] -22.4% | [4] 6.75% | [5] -27.9% | [6] -8%

COc1ccc(C(O)(c2ccc(OC)cc2)c2ccccc2Cc2ccccc2OC)cc1
inactive: [1] -61.6% | [2] 1.65% | [3] -22.3% | [4] -20.6% | [5] 0.65% | [6] -21.4%

O=C(O)c1cc(Cc2ccc(I)c(C(=O)O)c2)ccc1I
inactive: [1] 20.9% | [2] 2.5% | [3] 32.9% | [4] 29% | [5] -5.75% | [6] 40.5%

CC(=O)/C=C\c1ccc(-c2ccccc2)cc1
inactive: [1] 2.65% | [2] -36.2% | [3] -3.6% | [4] -0.6% | [5] -18.9% | [6] -22.7%

CCCCCCCCCCCCCCCCOc1ccc(Sc2ccc([N+](=O)[O-])cc2)cc1
inactive: [1] 44.5% | [2] 4.2% | [3] 35.6% | [4] -3.9% | [5] 13.6% | [6] 31.6%

O=C1C=CC(=Nc2ccc3c(c2)C(=O)c2cc(F)ccc2-3)O1
inactive: [1] -0.35% | [2] -6.7% | [3] 9.2% | [4] -2.15% | [5] 1.35% | [6] 5.3%

COC(=O)CCc1ccc(N)cc1
inactive: [1] 4.85% | [2] -2.95% | [3] 9.5% | [4] -4.3% | [5] -2.1% | [6] 2.9%

Cn1c(=O)c2c(nc(C[N+]3([O-])CCOCC3)n2C)n(C)c1=O
inactive: [1] -4.75% | [2] -34.9% | [3] -27.9% | [4] 8.35% | [5] -11.5% | [6] -27.9%

O=C(NCCc1ccccc1Br)c1ccccc1
inactive: [1] 8.25% | [2] -26.6% | [3] -5.95% | [4] 18.8% | [5] 28.7% | [6] -6.35%
